The source of these data is publication PMC12431657, “Discovery and mechanistic insights of dibenzoylmethane as a broad spectrum inhibitor of coronavirus” (PLOS Pathogens, 2025).

For the test, the system named is HCoV-OC43. Set-up: species or system RD; HTS, protection from HCoV-OC43 induced cell death, luminescent cell viability (CellCounting-Lite 2.0), inhibition rate. The following applies: 10 µM, inhibitor.

Read-outs that look alike come from different tables or passages of the source. In all, about 3,300 compounds went through this assay and about 60 (2%) showed an effect of 50% or more. Only a selection was taken, and strong results are over-represented in it overall.

Turning to `CCC(=O)O[C@H]1[C@H](O[C@@H]2[C@@H](C)[C@H](O[C@H]3C[C@@](C)(OC)[C@@H](O)[C@H](C)O3)[C@@H](C)C(=O)O[C@H](CC)[C@@](C)(O)[C@H](O)[C@@H](C)C(=O)[C@H](C)C[C@@]2(C)O)O[C@H](C)C[C@@H]1N(C)C` [Erythromycin estolate, erythromycin estolate], the “OC43 Inhibition rate” value (24 h post infection, 1 h compound pre-incubation) is listed as 99.7%. `CC1(C)OC1COc1c2occc2cc2ccc(=O)oc12` (stereo not drawn) [Oxyimperatorin]: the “OC43 Inhibition rate” value (24 h) came to 2.8%. For the compound `Oc1c(Br)cccc1Br` [2,6-Dibromophenol], for the setting “24 h”, the “OC43 Inhibition rate” value stood at 1.1%. As for `CC(C)=CCC[C@H](C(=O)O)[C@H]1CC[C@]2(C)C3=C(CC[C@@]12C)[C@@]1(C)CCC(=O)C(C)(C)[C@H]1CC3` [β-Elemonic acid], the “OC43 Inhibition rate” value (24 h) was -1.4%.

As for `Cc1ccc(C=O)cc1` [p-Tolualdehyde], the “OC43 Inhibition rate” value (24 h) was -0.1%. Same read-out and setting: as for `C[C@H]1CCCC(=O)CCC/C=C/c2cc(O)cc(O)c2C(=O)O1` [Zearalenone], the figure is 56.4%. Same read-out and setting: for `C=C(C)[C@@H]1[C@H]2OC(=O)[C@@H]1[C@]1(O)C[C@H]3O[C@]34C(=O)O[C@H]2[C@]14C` [Picrotoxinin] the value was 0.5.

For `Cc1c([C@H](C)[C@@H]2NC[C@@H](C)C[C@H]2O)ccc2c1C[C@H]1[C@H]2CC=C2C[C@@H](O[C@@H]3O[C@H](CO)[C@@H](O)[C@H](O)[C@H]3O)CC[C@@]21C` [Veratrosine], the “OC43 Inhibition rate” value (24 h) was 5.4%. The same measure, in the same setting: for `O=C1C([C@@H]2O[C@H](CO)[C@@H](O)[C@H](O)[C@H]2O)=C(O)/C(=C(O)/C=C/c2ccc(O)cc2)C(=O)C1(O)[C@@H]1O[C@H](CO)[C@@H](O)[C@H](O)[C@H]1O` (stereo partly drawn) [Hydroxysafflor yellow A] the value was 0.2; for `O=C1C=CC[C@@H]2[C@H]3CCC[N+]4([O-])CCC[C@@H](CN12)[C@@H]34` (stereo partly drawn) [Oxysophocarpine], -0.3%. In the case of `C[C@@H]1CC[C@@]2(NC1)O[C@H]1C[C@H]3[C@@H]4CC=C5C[C@@H](O[C@@H]6O[C@H](CO)[C@@H](O[C@@H]7O[C@@H](C)[C@H](O)[C@@H](O)[C@H]7O)[C@H](O)[C@H]6O)CC[C@]5(C)[C@H]4CC[C@]3(C)[C@H]1[C@@H]2C` [Khasianine], the “OC43 Inhibition rate” value (24 h) is recorded as 67.5%. As to `C[C@@H]1CC[C@@]2(OC1)O[C@H]1C[C@H]3[C@@H]4CC=C5C[C@@H](O[C@@H]6O[C@H](CO)[C@@H](O[C@@H]7O[C@@H](C)[C@H](O[C@@H]8O[C@@H](C)[C@H](O)[C@@H](O)[C@H]8O)[C@@H](O)[C@H]7O)[C@H](O)[C@H]6O[C@@H]6O[C@@H](C)[C@H](O)[C@@H](O)[C@H]6O)CC[C@]5(C)[C@H]4CC[C@]3(C)[C@H]1[C@@H]2C` [Formosanin C], the “OC43 Inhibition rate” value (24 h) worked out at 5.5%.

`COc1cc([C@@H]2c3cc4c(cc3C(=O)[C@H]3COC(=O)[C@H]23)OCO4)cc(OC)c1OC` [Podophyllotoxone]: under “24 h”, the “OC43 Inhibition rate” value was 4.4%. With `C[C@H]1CCC[C@@H](O)CCCCCc2cc(O)cc(O)c2C(=O)O1` [Beta-Zearalanol], where the note is “24 h”, the “OC43 Inhibition rate” value was 0%.

With `COc1cc2ccc(=O)oc2c2ccoc12` [Sphondin], the “OC43 Inhibition rate” value (24 h) is on record as 0.1%.
